From PubChem BioAssay come the findings set out here.

Where “and” joins values, the source holds several entries; their conditions need not be identical. Identical values can stand only once. Calls of active or inactive are those of the source. Unless noted, no rule for the calls is given here.

A short description of experiment [1]: compounds altering circadian rhythm period length – cell-based, LOPAC library, luminescence reporter (AID 2774).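 Also: values are relative to mean of DMSO wells on each plate.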 The following applies: circadian reporter cells, at 7 µM, actives lie on both sides.
Experiment [2] in a line: P. berghei load reduction in hepatocytes – cell-based, HepG2, luciferase luminescence, HepG2 viability, primary screen (AID 624349; in the data active = parasite load remaining mostly below about 12%, no sharp cut-off; inactive = mostly above about 10%;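 also: 100% = mean of DMSO negative control wells on the same plate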). The following applies: P. berghei liver stage in HepG2, luciferase luminescence, concentration not given here; parasite load remaining: stronger effect = lower value; viability: measured here: HepG2 viability without parasites.
Experiment [3] concerns Hepatitis C virus NS3 helicase. In words: blockers of NS3h binding to ssDNA – biochemical, fluorescence polarization, LOPAC1280 library, primary screen (AID 687035; in the data active = inhibition above about 37%). The following applies: Purified HCV NS3 helicase, Cy5-dT15 ssDNA binding fluorescence polarization; stronger effect = higher value; concentration not given here. For orientation: Fluorescence polarisation rises when a labelled molecule tumbles more slowly, as on binding a larger partner.

Experiment [4] in a line: compounds altering Cy5-DNA-NS3h complex signal – biochemical, LOPAC1280, artefact control for HCV NS3 helicase inhibitor project (AID 687037). The settings on record: Cy5-DNA-NS3h complex fluorescence interference counterscreen.
Experiment [5] can be described thus: viability loss with induced miR-34 in A549 – imaging, A549 dox-inducible miR-34, nuclei and caspase counts, primary screen (AID 1347080;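 active = compounds whose cell count with miR-34 switched on is under 0.7 times the count with it off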). The settings on record: A549 miR-34 inducible, Hoechst nuclei count, 48 h.
Experiment [6] in a line: blockers of cellular phospholipid synthesis – cell-based, LOPAC library, screen 4, primary screen (AID 1347384). The following applies: animal cells, phospholipid biosynthesis inhibition screen; at 10 µM.
Experiment [7] can be described thus: MELAS cybrid and Rieske KO viability enhancers – cell-based, MELAS cybrids, Rieske KO mouse fibroblasts, CellTiter-Glo, primary screen (AID 1508586;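 active = mean z-score across replicates of 1.96 or higher in either the MELAS or the Rieske mutant cell line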;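 also: z relative to plate mean and SD of compound and empty wells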). The settings on record: low glucose.
Experiment [8] is described as follows: galactose survival enhancers in mitochondrial complex I cybrids – cell-based, galactose medium, ATP luminescence, primary screen (AID 1645843;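 active = z-score of at least 1.8 in each of two replicates, scored against plate mean and spread of sample wells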;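 also: positive z means more ATP and so rescue of galactose-driven cybrid death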). The following applies: complex I mutant cybrid cells, 72 h, stronger effect = higher value.
A short description of experiment [9]: compounds altering viability of human ES cells (AID 493140).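 Also: cells exposed to compounds for four days before counting.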 The settings on record: human embryonic stem cell survival screen; stronger effect = higher value.
The nature of experiment [10]: chitosan synthesis blockers in C. neoformans – flow cytometry, Cibacron Brilliant Red staining (AID 1347148).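 Also: compound exposure lasted three days at 37 degrees C.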 The settings on record: Cryptococcus neoformans chitosan, stronger effect = lower value; at 10 µM unless noted.
The mark [11] stands for this setting: stronger effect = lower value, cell number ratio, induced over uninduced.
[12] abbreviates: measured here: relative caspase fold change +Dox/-Dox.
[13] abbreviates: measured here: total cells with miR-34 induction, stronger effect = lower value.
[14] abbreviates: measured here: total cells without miR-34 induction.
Where [15] appears, read: MELAS cybrid survival, CellTiter-Glo 48 h, stronger effect = higher value.
Setting [16] is: Rieske KO mouse fibroblast survival, CellTiter-Glo 72 h.

For orientation: viability means a read-out of living cells in per cent, often relative to untreated cells. One may read the inhibition as the change of the read-out against control, counted positive when it falls.

Regarding `COc1ccccc1N1CCN(CCCCNC(=O)c2ccc3ccccc3c2)CC1`, the period change in experiment [1] was 0.185 h (inactive). For the same compound, the parasite load remaining in [2] was 110% (inactive) and 55% (inactive). Moreover, the viability in experiment [2] was 97.7% and 74.2%. In addition, the inhibition in experiment [3] is -1% (inactive). The fluorescence ratio (interference) in experiment [4] is 1 (inactive). In addition, the fold change was 1.04 (inactive) and 0.819 (inactive) in [5] (setting [11]); 1.41 and 1.7 in experiment [5] (setting [12]). The cell count was 7170 and 7370 in [5] (setting [13]); 6900 and 9000 in [5] (setting [14]). In addition, the outcome in experiment [6] was inactive. For the same compound, the z-score was -0.843 (inactive) in experiment [7] (setting [15]), 0.134 in experiment [7] (setting [16]) and -0.51 (inactive) in experiment [8].

As for `CC/C=C\C/C=C\C/C=C\CCCCCCCC(=O)O`, the survival in experiment [9] is 92.8 (inactive). In addition, the fold change is 0.97 (inactive) and 0.988 (inactive) in experiment [5] (setting [11]); 1.3 and 0.691 in experiment [5] (setting [12]). In addition, the cell count was 6070 and 5710 in [5] (setting [13]); 6250 and 5780 in experiment [5] (setting [14]). Besides, the fold fluorescence in [10] was 4.4 (inactive).

Regarding `NC(N)=NCc1cccc(I)c1`, the period change in experiment [1] was 0.01 h (inactive). In [9], the survival was 4 (inactive). Moreover, the parasite load remaining in experiment [2] is 28.4% (inactive) and 43.8% (inactive). Besides, in experiment [2], the viability was 121% and 78.9%. Further, in experiment [3], the inhibition was -5% (inactive). In experiment [4], the fluorescence ratio (interference) was 0.9 (inactive). Moreover, the fold change in [5] (setting [11]) was 1.1 (inactive) and 0.739 (inactive); in [5] (setting [12]) it was 0.666 and 1.95. The cell count was 8720 and 5880 in [5] (setting [13]); 7960 in experiment [5] (setting [14]). The outcome in experiment [6] was inactive. The z-score in experiment [7] (setting [15]) is -0.124 (inactive); in [7] (setting [16]), -0.101; in [8] it was -0.305 (inactive).

`COc1ccc(C(=O)NCc2cccnc2)cc1C(=O)NCc1cccnc1`: the period change in experiment [1] was -0.05 h (inactive). Also, the survival in [9] was 25.1 (inactive). Besides, the parasite load remaining in experiment [2] is 27.2% (inactive) and 91.5% (inactive) and 35% (inactive). Further, the viability in experiment [2] was 71% and 87.7% and 69.5%. Further, in experiment [3], the inhibition is -2% (inactive). Besides, in experiment [4], the fluorescence ratio (interference) was 1 (inactive). The fold change in experiment [5] (setting [11]) was 0.938 (inactive) and 0.931 (inactive) and 0.857 (inactive); in experiment [5] (setting [12]) it was 1.32 and 2 and 1.31. The cell count is 10400 and 9270 in [5] (setting [13]); 11100 and 9960 and 10800 in [5] (setting [14]). Moreover, the result in experiment [6] was inactive. Besides, the z-score in experiment [7] (setting [15]) is 0.681 (inactive) and 0.373 (inactive); in experiment [7] (setting [16]), 0.414 and 0.0826; in [8], 0.09 (inactive) and 0.34 (inactive).

On to `CCCCC/C=C\C/C=C\C/C=C\C/C=C\CCCCCC(=O)O`, for which the survival in experiment [9] was 79.5 (inactive). Also, the fold change in experiment [5] (setting [11]) is 1.01 (inactive) and 0.958 (inactive); in experiment [5] (setting [12]), 1.23 and 0.967. Moreover, the cell count in [5] (setting [13]) was 6030 and 5700; in [5] (setting [14]), 5980 and 5950. Besides, the fold fluorescence in experiment [10] was 4.08 (inactive).

On to `CCCCC[C@H](O)/C=C/C1=C(CCCCCCC(=O)O)C(=O)CC1`, for which the survival in [9] was 68.1 (inactive). Also, the fold change in experiment [5] (setting [11]) is 0.976 (inactive) and 0.956 (inactive); in experiment [5] (setting [12]) it was 1.34 and 1.33. For the same compound, the cell count in experiment [5] (setting [13]) was 6120 and 6210; in experiment [5] (setting [14]), 6270 and 6500. For the same compound, the fold fluorescence in experiment [10] is 3.81 (inactive).

Consider `CC(C)(C)[C@]1(O)CCN2C[C@H]3c4ccccc4CCc4cccc(c43)[C@@H]2C1`, for which the period change in experiment [1] was 0.045 hour (inactive) and 0.1 hour (inactive). For the same compound, the parasite load remaining in [2] was 63.7% (inactive). Also, the viability in experiment [2] was 156%. For the same compound, the inhibition in experiment [3] was 0% (inactive) and -5% (inactive). For the same compound, in [4], the fluorescence ratio (interference) is 1 (inactive). For the same compound, the fold change in experiment [5] (setting [11]) was 1.18 (inactive) and 1.07 (inactive) and 0.945 (inactive); in experiment [5] (setting [12]), 1.07 and 1.2 and 1.29. The cell count was 6310 and 6160 and 8940 in [5] (setting [13]); 5360 and 5740 and 9460 in experiment [5] (setting [14]). In addition, in experiment [6], the outcome was inactive. Also, the z-score was 0.22 (inactive) in experiment [7] (setting [15]); -0.23 in experiment [7] (setting [16]); -1.48 (inactive) and -1.34 (inactive) and -0.325 (inactive) in experiment [8].

As for `CCCCC/C=C\C/C=C\CCCCCCCCCC(=O)O`, the survival in experiment [9] was 74.2 (inactive). The fold change in experiment [5] (setting [11]) was 0.992 (inactive) and 1.02 (inactive); in experiment [5] (setting [12]) it was 0.988 and 0.888. Further, the cell count in [5] (setting [13]) was 6110 and 5920; in experiment [5] (setting [14]) it was 6160 and 5820. Moreover, in experiment [10], the fold fluorescence is 3.91 (inactive).

On to `CNCCC(Oc1ccccc1C)c1ccccc1` (configuration not stated), for which, in [1], the period change is 0.255 h (inactive). Moreover, the inhibition in experiment [3] was -5% (inactive). The fluorescence ratio (interference) in experiment [4] was 0.9 (inactive). Moreover, the fold change in experiment [5] (setting [11]) is 1.03 (inactive) and 0.898 (inactive) and 0.925 (inactive); in [5] (setting [12]), 1.24 and 2 and 2.24. Besides, the cell count is 9740 and 9090 and 9100 in experiment [5] (setting [13]); 9500 and 10100 and 9850 in experiment [5] (setting [14]). Besides, in experiment [6], the compound was classed as inactive. The z-score in experiment [7] (setting [15]) was -0.0629 (inactive); in experiment [7] (setting [16]), -0.0775; in [8], -0.235 (inactive) and -0.28 (inactive).

`CCCCC/C=C\C/C=C\C/C=C\CCCCC(=O)O`: in experiment [9], the survival is 76.5 (inactive). For the same compound, the fold change in experiment [5] (setting [11]) was 0.948 (inactive) and 1.06 (inactive); in experiment [5] (setting [12]), 1.2 and 0.96. Further, the cell count in [5] (setting [13]) was 5680 and 5970; in experiment [5] (setting [14]) it was 5990 and 5660. Besides, the fold fluorescence in experiment [10] is 4.86 (inactive).

With `CCCNC1CCc2nc(N)sc2C1` (configuration not stated), the fold change is 0.968 (inactive) and 0.933 (inactive) and 0.946 (inactive) in experiment [5] (setting [11]); 2.07 and 1.64 and 3.69 in experiment [5] (setting [12]). In addition, the cell count was 9570 and 9980 and 9760 in experiment [5] (setting [13]); 9890 and 10700 and 10300 in [5] (setting [14]). The z-score in [7] (setting [15]) is -0.192 (inactive); in [7] (setting [16]) it was 0.744; in [8], 1.44 (inactive) and 0.095 (inactive).
